Screening data as filed in PubChem BioAssay.
Pf Dd2 growth = P. falciparum Dd2 growth inhibition; SYBR Green, 72 h; active compounds read low; hit rate 2.3% among 94,000; activity change, % at 10 µM; AID 1159554; in the data active means activity change below about -80%; inconclusive means no clear call, values can overlap the other calls
C diff growth = blocks growth of Clostridium difficile | growth activity, negative = inhibition, % at 16 µg/mL (by protocol) | AID 1259249 | Clostridium difficile clinical isolate growth, OD600, 24 h; active compounds read low | hit rate 0.25% among 86,000;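 active means mean growth activity at or below -80% and every replicate also at or below -80%; inconclusive means mean at or below -80% but some replicate above -80%; inactive means mean growth activity above -80%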;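 further: 0% = DMSO wells and -100% = levofloxacin 16 µg/mL wells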
Tcruzi prolif = inhibitors of T. cruzi proliferation. T. cruzi beta-gal in NIH3T3, GalScreen luminescence, 90 h. inhibition, % at 8.34 µM. hit rate 5.9% among 77,000. AID 624255;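 active means mean inhibition above about 93%, with at least 55% of replicates each passing it, limit read from the data, passing the limit was not always enough; inconclusive means only one of those two conditions holds; inactive means neither condition holds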
* hit, by the source's call; ? = inconclusive; · = no result given; ! = not active in a repeat. An excerpt weighted towards active compounds, which were near 6.8% of everything screened.

SMILES	Pf Dd2 growth	C diff growth	Tcruzi prolif
C[C@@H]1CN([C@@H](C)CO)C(=O)Cc2cc(NS(=O)(=O)c3ccc(Cl)cc3)ccc2O[C@@H]1CN(C)S(=O)(=O)c1ccc(Cl)cc1	-33	3	89
C[C@@H]1CN([C@@H](C)CO)S(=O)(=O)c2ccc(/C=C/c3ccccc3)cc2O[C@@H]1CN(C)C(=O)c1ccncc1	27	-11	60
COc1ccc(NC(=O)N(C)C[C@@H]2Oc3cc(-c4cccc(C(=O)N(C)C)c4)ccc3S(=O)(=O)N([C@H](C)CO)C[C@@H]2C)cc1	-10	3	·
CCCC#Cc1ccc([C@@H]2[C@H](CO)N3CCCCN(S(=O)(=O)Cc4ccccc4)C[C@@H]23)cc1	-84*	-90*	83
CNC[C@H]1Oc2ccc(NS(=O)(=O)c3ccc(C)cc3)cc2C(=O)N([C@@H](C)CO)C[C@H]1C	7	7	·
C[C@@H]1CN([C@@H](C)CO)C(=O)c2cc(C#CC(C)(C)O)cnc2O[C@H]1CN(C)Cc1cncnc1	11	5	42
C[C@@H]1CN([C@H](C)CO)C(=O)c2cc(C#Cc3ccccc3F)cnc2O[C@H]1CN(C)C(=O)Cc1ccncc1	-84*	2	97
CN(C)CC#Cc1cccc(-c2nc(C(=O)N3CCN(Cc4ccccc4)CC3)cc3c2[C@@H](CCO)N(S(=O)C(C)(C)C)C3)c1 (stereo partly drawn)	-3	5	·
C[C@@H]1CCCCO[C@H](CN(C)C(=O)Nc2ccccc2)[C@H](C)CN([C@H](C)CO)C(=O)c2cc(NC(=O)C3CCCCC3)ccc2O1	-87*	·	57
C[C@@H]1CN([C@H](C)CO)C(=O)Cc2cc(N(C)C)ccc2O[C@H]1CN(C)Cc1ccc(Oc2ccccc2)cc1	3	1	94
C[C@@H]1CN([C@H](C)CO)C(=O)c2cccc(NC(=O)CCCCCC(=O)Nc3ccccc3N)c2O[C@@H]1CN(C)Cc1ccc2c(c1)OCO2	-85*	1	·
C[C@H](CO)N1C[C@H](C)[C@H](CN(C)C(=O)C2CC2)Oc2cc(C#Cc3ccccc3)ccc2S1(=O)=O	-92*	-3	89
COC(=O)[C@H]1[C@H](CO)[C@H]2Cn3c(ccc(-c4ccccc4)c3=O)[C@H]2N1Cc1cccc(F)c1	-7	3	87
C[C@@H]1CN([C@H](C)CO)C(=O)c2cc(NC(=O)Nc3ccc4c(c3)OCO4)ccc2O[C@@H](C)CCCCO[C@@H]1CN(C)S(=O)(=O)c1ccc(F)cc1	-84*	5	38
C/C=C/c1ccc([C@@H]2[C@@H](CO)N(C(=O)CC)[C@H]2CNC(=O)CC2CC2)cc1	20	-6	20
CO[C@H]1CN(C)C(=O)c2cc(NC(=O)c3ccccc3)ccc2OC[C@@H](C)N(C(C)=O)C[C@@H]1C	46	·	-65
C[C@H]1CCCCO[C@H](CN(C)C(=O)Nc2ccc3c(c2)OCO3)[C@@H](C)CN([C@@H](C)CO)C(=O)c2cc(NC(=O)Nc3ccc(F)cc3)ccc2O1	-65	-3	72
COc1cc(CN2C[C@@H]3N[C@H](C2)C3c2ccc(/C=C/c3ccccc3)cc2)cc(OC)c1 (stereo partly drawn)	-88*!	11	·
O=C(Nc1ccc(Cl)c(Cl)c1)N[C@@H]1CC[C@@H](CCn2cc(C3CCCCC3)nn2)O[C@@H]1CO	-87*	·	20
COc1ccc2c3c([nH]c2c1)[C@@H](CO)N(Cc1ccc(F)cc1)CC31CN(Cc2ccccn2)C1	?	8	·
COc1ccc(CN(C)C[C@@H]2OCCCC[C@@H](C)Oc3ccc(NC(=O)Nc4cccc5ccccc45)cc3C(=O)N([C@H](C)CO)C[C@H]2C)cc1	-71	25	87
CN1C(=O)c2cc(NC(=O)c3cnccn3)ccc2OC[C@H]2O[C@@H](CC(=O)N[C@@H]3CCN(Cc4ccccc4)C3)CC[C@@H]21	-3	-5	·
Cc1nn(C)cc1NC(=O)C[C@H]1CC[C@@H]2[C@H](COc3ccc(NC(=O)Nc4cccc(Cl)c4)cc3C(=O)N2C)O1	-1	1	10
Cc1ccccc1-c1ccc2c(c1)O[C@H](CN(C)Cc1ccncc1)[C@H](C)CN([C@H](C)CO)S2(=O)=O	-44	2	89
CO[C@H]1CN(C)C(=O)c2cc(NC(C)=O)ccc2OC[C@H](C)N(Cc2nccs2)C[C@@H]1C	13	0	-83
Cc1cccc(-c2ccc([C@@H]3[C@H](CO)N4CCCCN(CCC(F)(F)F)C[C@@H]34)cc2)c1	-81*	21	84
C[C@H](CO)N1C[C@H](C)[C@H](CN(C)S(=O)(=O)c2ccccc2)OCCCC[C@H](C)Oc2ccc(NC(=O)Cc3ccccc3)cc2C1=O	-5	·	·
C[C@H]1CN([C@@H](C)CO)C(=O)c2cccc(NC(=O)Nc3cccc4ccccc34)c2O[C@H]1CN(C)C(=O)NC1CCCCC1	-85*	-5	53
C[C@H](CO)N1C[C@H](C)[C@@H](CN(C)C(=O)C2CCC2)Oc2ncc(C#Cc3ccccc3F)cc2C1=O	-32	-4	103
